According to PubChem BioAssay (Tox21):
Results filed as inconclusive are left out. The source made the active and inactive calls. Unless noted, calls follow the shape of the dose curve; as a rule, active = well fitted curve in the direction sought with a large enough effect in the repeat runs; inconclusive = weak or mixed curves; inactive = no such curve, though single readings can be large; an effect the other way counts as inactive or inconclusive.

Legend:
[1] = A CellTox Green Cytotoxicity Assay to monitor cytotoxicity in HepG2 cells - 8 hour (AID 1224890); also: nearly all actives have a fitted effect of over 45% in size
Method in brief: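 Fluorescent DNA-binding dye, 600 HepG2 cells/well, 5 h preincubation then compound in DMSO; same plates read at 0–40 h, 37 C.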

[2] = qHTS assay to identify small molecule antagonists of the estrogen receptor alpha (ER-alpha) signaling pathway using the BG1 cell line in the presence of 0.1 nM 17-beta-estradiol - cell viability counter screen (AID 1259241); also: nearly all actives have a fitted effect of over 40% in size
Method in brief: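 Following 5 days in phenol red-free medium with charcoal-stripped serum, VM7Luc4E2 cells received test compounds alongside 0.1 nM 17beta-estradiol (final) at 37C for 22 hr. Live cells were then quantified via protease-substrate fluorescence.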

[3] = qHTS assay to identify small molecule HDAC inhibitors (AID 1259364); also: potency is read from the fitted curve at half-maximal effect;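 also: wild-type HCT-116 cells with endogenous class I/II HDAC activity; nearly all actives have a fitted effect of over 45% in size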
Method in brief: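 After a 2 hr compound incubation (37C, 5% CO2), HCT-116 cells seeded at 1,500/well the day before received HDAC-Glo reagent; signal read as luminescence after 30 min at room temperature.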

[4] = qHTS assay to identify small molecule HDAC inhibitors - cell viability counter screen (AID 1259365); also: series mostly up to about 92 µM; nearly all actives have a fitted effect of over 50% in size
Method in brief: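 HCT-116 wild-type, overnight attachment; 2hr drug exposure, 37C; CellTiter-Glo luminescent ATP readout after 30min RT.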

[5] = qHTS assay to identify small molecule agonists of the sonic hedgehog signaling (Shh) pathway - cell viability counter screen (AID 1259366); also: nearly all actives have a fitted effect of over 50% in size
Method in brief: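 Compounds in DMSO were pin-transferred onto 3T3 Gli1-Luc cells that had settled 4hr; plates then stood 24hr at 37C and 5% CO2. One hour before the end, CellTiter-Fluor was added and fluorescence recorded.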

[6] = qHTS assay to identify small molecule antagonists of the sonic hedgehog signaling (Shh) pathway - cell viability counter screen (AID 1259367); also: nearly all actives have a fitted effect of over 55% in size; also: potency is read from the fitted curve at half-maximal effect
Method in brief: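 Fluorescence read-out (CellTiter-Fluor, 1 hr at 37C) taken after 23 hr compound treatment of 3T3 Gli1-Luc cells stimulated with conditioned medium. Cells were seeded at 2,000 per well and pre-incubated 4 hr.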

[7] = qHTS assay to identify small molecule agonists of the sonic hedgehog signaling (Shh) pathway (AID 1259368; calls by dose curve; also: nearly all actives have a fitted effect of over 15% in size; also: potency is read from the fitted curve at half-maximal effect)
Method in brief: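 Stable NIH/3T3 Gli1-Luc reporter clone; 24 hr cpd exposure after a 4 hr settling period; luminescence endpoint.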

[8] = qHTS assay to identify small molecule antagonists of the sonic hedgehog signaling (Shh) pathway (AID 1259369; calls by dose curve; also: nearly all actives have a fitted effect of over 45% in size; also: potency is read from the fitted curve at half-maximal effect)
Method in brief: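 Gli1 transcriptional reporter (firefly Luc) in NIH/3T3 background, conditioned-medium activated. 24hr exposure, luminescence endpoint.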

[9] = qHTS assay to identify small molecule agonists of the androgen receptor (AR) signaling pathway in the presence of an antagonist - cell viability counter screen (AID 1259379); also: nearly all actives have a fitted effect of over 25% in size; also: potency is read from the fitted curve at half-maximal effect
Method in brief: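 Counter screen for cell viability run in parallel with the AR agonist-mode luciferase assay. MDA-kb2 cells were co-treated with nilutamide (3.0uM final) and compounds, then incubated 16 hr at 37C, and CellTiter-Fluor fluorescence was measured.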

[10] = qHTS assay to identify small molecule agonists of the estrogen receptor beta (ER-beta) signaling pathway - cell viability counter screen (AID 1259380); also: nearly all actives have a fitted effect of over 30% in size; also: potency is read from the fitted curve at half-maximal effect
Method in brief: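 In this qHTS counter screen, HEK293T cells carrying an ER-beta/UAS beta-lactamase reporter, grown in 2% charcoal-stripped FBS, received compound for 16 hr; ATP-based CellTiter-Glo luminescence was then read after 30 min at room temperature.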

[11] = qHTS assay to identify small molecule antagonists of the estrogen receptor beta (ER-beta) signaling pathway - cell viability counter screen (AID 1259382); also: series mostly up to about 92 µM; nearly all actives have a fitted effect of over 55% in size
Method in brief: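 HEK293T ER-beta-UAS-bla, 2% charcoal-stripped FBS; compounds + 1nM E2 16 hr 37C; CellTiter-Glo luminescence, 30 min RT.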

[12] = qHTS assay to identify small molecule antagonists of the androgen receptor (AR) signaling pathway using the MDA cell line in the presence of 0.5 nM R1881 - cell viability counter screen (AID 1259242); also: nearly all actives have a fitted effect of over 45% in size
Method in brief: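 Human breast carcinoma MDA-kb2 cells, cultured without CO2, receive compounds alongside 0.5 nM (final) R1881 agonist. After 16 hr at 37C, viability is taken as live-cell protease signal.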

[13] = target: Androgen receptor (Homo sapiens) (UniProt P10275); experiment: qHTS assay to identify small molecule antagonists of the androgen receptor (AR) signaling pathway using the MDA cell line in the presence of 0.5 nM R1881 (AID 1259243); also: nearly all actives have a fitted effect of over 50% in size; also: potency is read from the fitted curve at half-maximal effect
Method in brief: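 Cells: MDA-kb2 (MMTV-luc). Stimulus: 0.5 nM R1881. Time: 16 hr, 37C, no CO2. Detection: ONE-Glo luminescence after 30 min at RT.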

[14] = target: Estrogen receptor (Homo sapiens) (UniProt P03372); experiment: qHTS assay to identify small molecule antagonists of the estrogen receptor alpha (ER-alpha) signaling pathway using the BG1 cell line in the presence of 0.1 nM 17-beta-estradiol (AID 1259244); also: nearly all actives have a fitted effect of over 50% in size
Method in brief: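 Seeding of stripped-serum-adapted VM7Luc4E2 cells, 24 h attachment, compound transfer, then 0.1 nM final 17beta-estradiol; after 22 h incubation, ONE-Glo reagent and luminescence reading.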

[15] = qHTS assay to identify small molecule phospholipidosis (PLD) inducers (AID 1259344; active = well fitted curve in the direction sought with a large enough effect; an effect the other way counts as inactive or inconclusive)
Method in brief: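 Read-out is LipidTOX Red fluorescence (ex 595/em 615) imaged in HepG2 cells after 24 h compound exposure at 37 C, with Hoechst nuclear counterstain (ex 352/em 461) allowing per-cell normalisation.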

[16] = target: Estrogen receptor beta (Homo sapiens) (UniProt Q92731); experiment: qHTS assay to identify small molecule agonists of the estrogen receptor beta (ER-beta) signaling pathway (AID 1259377; active = well fitted activation curve with a large enough effect in the signal ratio in the repeat runs, not every such curve was filed as active; the % refers to the signal ratio; also: potency is read from the fitted curve at half-maximal effect)
Method in brief: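 qHTS in ER-beta-UAS-bla HEK293T cells: 6 hr settling, then 16 hr compound at 37C, then LiveBLAzer substrate 2 h at RT before fluorescence reading.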

[17] = target: Estrogen receptor beta (Homo sapiens) (UniProt Q92731); experiment: qHTS assay to identify small molecule antagonists of the estrogen receptor beta (ER-beta) signaling pathway (AID 1259378; active = well fitted inhibition curve with a large enough effect in the signal ratio in the repeat runs, not every such curve was filed as active; the % refers to the signal ratio)
Method in brief: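 ER-beta-UAS-bla HEK293T cells in 2% charcoal-stripped FBS medium treated with compound plus 1nM final 17-beta-estradiol for 16 hr at 37C. Beta-lactamase reporter read by FRET substrate fluorescence after 2 hours at room temperature.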

[18] = target: Androgen receptor (Homo sapiens) (UniProt P10275); experiment: qHTS assay to identify small molecule agonists of the androgen receptor (AR) signaling pathway in the presence of an antagonist (AID 1259381; calls by dose curve; also: nearly all actives have a fitted effect of over 15% in size)
Method in brief: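 AR antagonist background: nilutamide 3.0uM final. Cell line: MDA-kb2, MMTV-driven luciferase, responsive to both AR and GR. Exposure 16hr, 37C, no CO2; ONE-Glo luminescence.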

[19] = target: Estrogen receptor (Homo sapiens) (UniProt P03372); experiment: qHTS assay to identify small molecule agonists of the estrogen receptor alpha (ER-alpha) signaling pathway in the presence of an antagonist (AID 1259383; calls by dose curve; also: nearly all actives have a fitted effect of over 15% in size; also: potency is read from the fitted curve at half-maximal effect; as to activation: top concentration of the series differs between compounds)
Method in brief: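 ER-alpha agonism measured under antagonist challenge: 10.0nM ICI-182,780 (final) plus compound, 15 concentrations, 22hr, VM7Luc4E2 ERE-luciferase cells. Read by luminescence.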

[20] = qHTS assay to identify small molecule agonists or antagonists of the thyroid stimulating hormone receptor (TSHR) signaling pathway - wild type cell line counter screen (AID 1259384; calls by dose curve; also: potency is read from the fitted curve at half-maximal effect)
Method in brief: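 Wild-type Hek293 cells, 800/well, 18 h at 37C, then compound with Ro20-1724 for 30 min RT. cAMP by HTRF (cAMP-d2/anti-cAMP cryptate), 1 h RT, fluorescence read. 15 concentrations, triplicates.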

Measured: Potency

Chain of Estrogen receptor beta (Homo sapiens) (Q92731 whole entry, looked up): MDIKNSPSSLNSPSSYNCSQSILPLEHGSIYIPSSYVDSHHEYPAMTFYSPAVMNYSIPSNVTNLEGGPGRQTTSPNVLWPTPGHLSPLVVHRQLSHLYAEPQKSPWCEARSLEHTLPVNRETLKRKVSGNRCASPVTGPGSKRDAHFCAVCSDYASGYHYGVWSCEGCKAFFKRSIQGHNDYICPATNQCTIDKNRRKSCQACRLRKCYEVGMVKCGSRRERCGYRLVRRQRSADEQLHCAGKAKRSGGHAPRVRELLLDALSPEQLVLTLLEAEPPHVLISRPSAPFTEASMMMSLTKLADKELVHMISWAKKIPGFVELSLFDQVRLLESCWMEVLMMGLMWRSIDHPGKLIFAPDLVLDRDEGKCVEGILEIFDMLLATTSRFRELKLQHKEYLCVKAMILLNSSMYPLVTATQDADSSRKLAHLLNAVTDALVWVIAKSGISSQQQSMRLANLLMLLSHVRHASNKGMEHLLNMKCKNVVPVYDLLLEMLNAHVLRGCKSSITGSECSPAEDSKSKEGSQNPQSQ
Chain of Estrogen receptor (Homo sapiens) (P03372 whole entry, looked up): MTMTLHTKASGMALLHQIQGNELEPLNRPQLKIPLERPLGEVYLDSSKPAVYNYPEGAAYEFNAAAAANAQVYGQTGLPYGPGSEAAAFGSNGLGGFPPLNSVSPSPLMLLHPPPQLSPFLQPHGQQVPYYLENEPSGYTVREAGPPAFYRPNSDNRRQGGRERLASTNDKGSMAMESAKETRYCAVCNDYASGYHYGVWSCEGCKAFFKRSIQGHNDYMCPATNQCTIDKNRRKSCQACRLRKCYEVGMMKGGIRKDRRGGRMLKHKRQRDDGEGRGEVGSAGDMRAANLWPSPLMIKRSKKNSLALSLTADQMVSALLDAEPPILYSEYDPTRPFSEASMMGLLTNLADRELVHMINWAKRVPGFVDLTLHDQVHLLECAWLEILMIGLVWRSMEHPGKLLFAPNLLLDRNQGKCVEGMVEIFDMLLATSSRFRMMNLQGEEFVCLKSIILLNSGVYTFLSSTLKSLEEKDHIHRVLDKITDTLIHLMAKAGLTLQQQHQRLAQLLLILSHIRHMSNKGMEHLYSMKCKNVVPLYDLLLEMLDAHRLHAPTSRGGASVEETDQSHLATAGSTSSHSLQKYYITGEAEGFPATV
Chain of Androgen receptor (Homo sapiens) (P10275 whole entry, looked up): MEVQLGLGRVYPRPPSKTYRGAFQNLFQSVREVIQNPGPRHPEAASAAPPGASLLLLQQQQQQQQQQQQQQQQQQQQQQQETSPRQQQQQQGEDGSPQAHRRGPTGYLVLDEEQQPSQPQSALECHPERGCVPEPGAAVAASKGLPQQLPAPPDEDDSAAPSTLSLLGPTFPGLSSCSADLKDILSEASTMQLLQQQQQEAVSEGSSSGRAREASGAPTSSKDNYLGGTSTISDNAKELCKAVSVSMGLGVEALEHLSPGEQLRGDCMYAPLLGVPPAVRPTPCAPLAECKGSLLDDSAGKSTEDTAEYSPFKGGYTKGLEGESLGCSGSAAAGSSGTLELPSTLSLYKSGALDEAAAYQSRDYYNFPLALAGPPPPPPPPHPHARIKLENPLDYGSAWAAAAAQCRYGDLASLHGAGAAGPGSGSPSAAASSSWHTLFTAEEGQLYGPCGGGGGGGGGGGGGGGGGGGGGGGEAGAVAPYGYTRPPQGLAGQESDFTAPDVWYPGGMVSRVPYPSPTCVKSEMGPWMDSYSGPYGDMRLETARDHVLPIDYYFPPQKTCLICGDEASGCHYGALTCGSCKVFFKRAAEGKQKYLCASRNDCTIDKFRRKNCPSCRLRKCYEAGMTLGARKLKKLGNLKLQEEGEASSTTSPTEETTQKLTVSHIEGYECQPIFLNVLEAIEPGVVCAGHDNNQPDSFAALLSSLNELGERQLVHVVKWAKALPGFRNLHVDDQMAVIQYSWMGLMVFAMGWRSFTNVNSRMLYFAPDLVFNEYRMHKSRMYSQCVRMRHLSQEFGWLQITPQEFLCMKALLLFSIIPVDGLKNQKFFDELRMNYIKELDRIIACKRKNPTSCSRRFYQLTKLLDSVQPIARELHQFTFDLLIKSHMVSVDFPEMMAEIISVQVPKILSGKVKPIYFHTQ

O=C1OC[C@H](Cc2cccc(O)c2)[C@H]1Cc1cccc(O)c1
inactive: [1] | [2] | [3] | [4] | [5] | [6] | [7] | [8] | [9] | [10] | [11]

CN1C(CSCC(F)(F)F)Nc2cc(Cl)c(S(N)(=O)=O)cc2S1(=O)=O (stereo unspecified)
inactive: [1] | [12] | [13] | [14] | [15] | [3] | [4] | [5] | [6] | [7] | [16] | [17] | [9] | [10] | [18] | [11] | [19] | [20]

CCCCC[C@H](O)/C=C/[C@H]1[C@H](O)CC(=O)[C@@H]1C/C=C\CCCC(=O)O
active: [7] 10.6 µM | [8] 0.006 µM | [20] 17.4 nM
inactive: [1] | [2] | [15] | [3] | [4] | [6] | [9] | [10] | [18] | [11] | [19]

O=C(c1ccccc1)c1ccc(O)cc1
active: [13] 24.6 µM | [6] 49.1 µM | [8] 15.5 µM | [16] 12.3 µM | [19] 49.1 µM
inactive: [1] | [12] | [3] | [4] | [5] | [7] | [9] | [10] | [18] | [11] | [20]

COc1cc(NC(C)CCCN)c2ncccc2c1 (stereo unspecified)
inactive: [1] | [12] | [14] | [3] | [4] | [5] | [6] | [7] | [8] | [16] | [17] | [9] | [10] | [11] | [19] | [20]

Nc1ccc(NC(=O)c2ccc(N)cc2)cc1
active: [3] 27.3 µM | [10] 54.5 µM
inactive: [1] | [12] | [13] | [14] | [4] | [5] | [6] | [7] | [8] | [9] | [18] | [19]

CCOC(=O)C(C)O (stereo unspecified)
inactive: [1] | [12] | [14] | [3] | [4] | [5] | [6] | [7] | [8] | [16] | [17] | [9] | [10] | [11] | [19]

CCN(CC)CC(=O)Nc1c(C)cccc1C(=O)OC
inactive: [1] | [12] | [14] | [3] | [4] | [5] | [6] | [7] | [8] | [16] | [17] | [9] | [10] | [11] | [19] | [20]

O=CNNC=O
inactive: [1] | [2] | [3] | [4] | [5] | [6] | [7] | [8] | [16] | [17] | [9] | [10] | [11] | [19] | [20]

O=C1NC(=O)c2cccc3cccc1c23
inactive: [1] | [12] | [14] | [3] | [4] | [5] | [6] | [7] | [8] | [16] | [17] | [9] | [11] | [19] | [20]

COc1cc(OC)c2ccc(=O)oc2c1
inactive: [1] | [12] | [13] | [14] | [3] | [4] | [5] | [6] | [7] | [17] | [9] | [10] | [18] | [11] | [19]

CCOc1ncc(F)c(=O)[nH]1
inactive: [1] | [12] | [14] | [3] | [4] | [5] | [6] | [7] | [8] | [16] | [17] | [9] | [10] | [11] | [19] | [20]

CC(=O)OC(C)C[N+](C)(C)C (stereo unspecified)
inactive: [1] | [12] | [14] | [15] | [3] | [4] | [5] | [6] | [7] | [16] | [17] | [9] | [10] | [11] | [19] | [20]

CCCCCCC(O)CCCCCCCCCCC(=O)OC (stereo unspecified)
inactive: [1] | [2] | [3] | [4] | [5] | [6] | [7] | [16] | [17] | [9] | [20]

CC(CN(CCN(CC(C)OCCO)CC(C)OCCO)CC(C)OCCO)OCCO (stereo unspecified)
active: [9] 33.1 µM
inactive: [1] | [2] | [4] | [5] | [6] | [7] | [8] | [10] | [11] | [20]

CCCCCCCC/C=C\CCCCCCCC(=O)OCCO
active: [8] 36.2 µM
inactive: [1] | [12] | [14] | [3] | [4] | [5] | [6] | [7] | [16] | [9] | [19] | [20]

COC(=O)Nc1nc2ccc(C(=O)C3CC3)cc2[nH]1
active: [3] 23.7 µM
inactive: [1] | [2] | [14] | [4] | [5] | [7] | [8] | [16] | [17] | [10] | [11] | [19] | [20]
